Assay [1] addresses NADPH oxidase 5 (Homo sapiens) (UniProt Q96PH1). Description: NOX5-dependent H2O2 signal modulators, primary screen, NOX inhibitor project, cell-based, HEK293-NOX5, Amplex Red fluorescence (AID 1161). The settings on record: HEK293-NOX5, ionomycin, 45 min, higher = more signal.
A short description of assay [2]: A549 cell viability effects, profiling panel, calcein-AM fluorescence, 48 h, basal (AID 1162). Also: test concentration not given here. The settings on record: higher = more signal.
Assay [3] can be described thus: adipocyte viability effects, profiling panel, cell-based, 3T3-L1 adipocytes, calcein-AM fluorescence, 48 h, basal (AID 1163). Also: test concentration not given here. The settings on record: 3T3-L1 adipocytes viability, higher = more signal.
A short description of assay [4]: HepG2 cell viability effects, profiling panel, calcein-AM fluorescence, 48 h, basal (AID 1164). Also: test concentration not given here. The settings on record: higher = more signal.
Assay [5] is described as follows: MM1S cell viability effects, profiling panel, calcein-AM fluorescence, 48 h, basal (AID 1165).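 Also: viability of MM1S multiple myeloma cells under basal unstimulated conditions; test concentration not given here.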 The settings on record: higher = more signal.
A short description of assay [6]: basal RPMI8226 viability, no added stimulus, profiling panel, cell-based, calcein-AM fluorescence, 48 h, PK04 Diversity Set (AID 1166).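 Also: cells grown under basal conditions without added stimulus; test concentration not given here.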 The settings on record: RPMI8226 myeloma viability, higher = more signal.
Assay [7] is described as follows: basal HepG2 mitochondrial membrane potential changes, profiling panel, cell-based, JC-1 fluorescence, 24 h, 100 nL compound (AID 1167). Also: test concentration not given here. The settings on record: higher = more signal.
Assay [8] can be described thus: basal 3T3-L1 adipocyte mitochondrial potential changes, profiling panel, cell-based, JC-1 fluorescence, 3T3-L1 adipocytes, 24 h, 100 nL compound (AID 1168). Also: test concentration not given here. The settings on record: JC-1 mitochondrial fluorescence, higher = more signal, called active from +8 up or from −8 down.
A short description of assay [9]: basal RPMI8226 mitochondrial membrane potential changes, profiling panel, cell-based, JC-1 fluorescence, 24 h, 100 nL compound (AID 1169). Also: test concentration not given here. The settings on record: RPMI8226 myeloma, JC-1 mitochondrial potential fluorescence, higher = more signal.
Assay [10] is described as follows: basal MM1S mitochondrial membrane potential changes, profiling panel, cell-based, JC-1 fluorescence, 24 h, 100 nL compound (AID 1170). Also: test concentration not given here. The settings on record: higher = more signal.
A short description of assay [11]: A549 lung cancer cell viability effects, profiling panel, resazurin fluorescence, 24 h, PK04 Diversity Set (AID 1171). Also: test concentration not given here. The settings on record: higher = more signal, called active from +8 up or from −8 down. Background: Alamar Blue is a resazurin reagent that responds to reducing activity.
A short description of assay [12]: HepG2 liver cancer cell viability effects, profiling panel, resazurin fluorescence, 24 h, PK04 Diversity Set (AID 1172). Also: test concentration not given here. The settings on record: higher = more signal.
Assay [13] is described as follows: basal S. cerevisiae growth modulation, no modifier, primary screen, OD600, strain BY4716, 24 h, basal condition (AID 1173). The settings on record: OD600, 24 h, higher = more signal, called active from +8 up or from −8 down.
Assay [14] in a line: MM1S myeloma cell viability, profiling panel, resazurin fluorescence, basal, 24 h, PK04 Diversity Set (AID 1174). Also: test concentration not given here. The settings on record: higher = more signal, called active from +8 up or from −8 down.
Assay [15] addresses Dihydroorotate dehydrogenase (quinone), mitochondrial (Plasmodium falciparum (isolate 3D7)) (UniProt Q08210). The assay can be described thus: PfDHODH enzyme inhibitors, primary screen, biochemical, C-terminal His tag, absorbance 600 nm (AID 1175).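 Also: recombinant parasite enzyme with a five histidine tag at its C terminus; test concentration not given here.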 The settings on record: DCIP absorbance 600 nm, higher = more signal, called active from +8 up or from −8 down.
A short description of assay [16]: S. cerevisiae RM11-1a growth modifiers, primary screen, strain RM11-1a, OD600, basal, 24 h (AID 1177).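 Also: cultures grown under basal conditions with no added stressor; test concentration not given here.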 The settings on record: OD600, 24 h, higher = more signal, called active from +8 up or from −8 down.
Assay [17] in a line: E. coli acrAB mutant growth effects, primary screen, E. coli filamentation inducers, strain DRC39, OD650, 24 h (AID 1178).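 Also: growth measured as culture turbidity by optical density at 650 nm; test concentration not given here.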 The settings on record: higher = more signal, called active from +8 up or from −8 down.
Assay [18] in a line: E. coli acrAB mutant growth effects, primary screen, E. coli filamentation inducers, strain DRC39, OD650, 48 h (AID 1179).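 Also: screen aims at cell division blockers that make cells filament.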 The settings on record: E. coli DRC39 delta-acrAB growth, higher = more signal, called active from +8 up or from −8 down.
Assay [19] can be described thus: RPMI8226 myeloma cell viability, profiling panel, resazurin fluorescence, basal, 24 h, PK04 Diversity Set (AID 1180).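 Also: RPMI8826 multiple myeloma cell line at 5000 cells per well; test concentration not given here.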 The settings on record: higher = more signal.
For assay [20], the target named is E3 ubiquitin-protein ligase XIAP (Homo sapiens) (UniProt P98170). Description: XIAP binders, primary screen, biophysical, small-molecule microarray, fluorescence 635 nm (AID 1181).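 Also: score merges 667 nm emission and signal to noise over triplicate slides.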 The settings on record: small-molecule microarray binding, higher = more signal.

Activity calls are given as the source filed them.

E3 ubiquitin-protein ligase XIAP (Homo sapiens), sequence (P98170 whole entry, looked up): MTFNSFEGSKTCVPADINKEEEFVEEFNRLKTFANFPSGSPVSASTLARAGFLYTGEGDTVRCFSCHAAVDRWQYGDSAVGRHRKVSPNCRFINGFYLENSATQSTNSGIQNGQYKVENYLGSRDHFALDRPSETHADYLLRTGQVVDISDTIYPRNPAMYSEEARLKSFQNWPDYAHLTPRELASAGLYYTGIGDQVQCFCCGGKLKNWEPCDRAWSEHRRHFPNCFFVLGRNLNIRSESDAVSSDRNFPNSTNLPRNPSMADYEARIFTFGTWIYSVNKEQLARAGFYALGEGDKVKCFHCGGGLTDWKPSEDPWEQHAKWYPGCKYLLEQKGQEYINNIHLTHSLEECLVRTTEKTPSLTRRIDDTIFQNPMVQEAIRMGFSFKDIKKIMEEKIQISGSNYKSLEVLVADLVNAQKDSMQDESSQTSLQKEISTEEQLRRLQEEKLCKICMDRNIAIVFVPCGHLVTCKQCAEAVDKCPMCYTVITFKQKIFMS
Dihydroorotate dehydrogenase (quinone), mitochondrial (Plasmodium falciparum (isolate 3D7)), sequence (Q08210 whole entry, looked up): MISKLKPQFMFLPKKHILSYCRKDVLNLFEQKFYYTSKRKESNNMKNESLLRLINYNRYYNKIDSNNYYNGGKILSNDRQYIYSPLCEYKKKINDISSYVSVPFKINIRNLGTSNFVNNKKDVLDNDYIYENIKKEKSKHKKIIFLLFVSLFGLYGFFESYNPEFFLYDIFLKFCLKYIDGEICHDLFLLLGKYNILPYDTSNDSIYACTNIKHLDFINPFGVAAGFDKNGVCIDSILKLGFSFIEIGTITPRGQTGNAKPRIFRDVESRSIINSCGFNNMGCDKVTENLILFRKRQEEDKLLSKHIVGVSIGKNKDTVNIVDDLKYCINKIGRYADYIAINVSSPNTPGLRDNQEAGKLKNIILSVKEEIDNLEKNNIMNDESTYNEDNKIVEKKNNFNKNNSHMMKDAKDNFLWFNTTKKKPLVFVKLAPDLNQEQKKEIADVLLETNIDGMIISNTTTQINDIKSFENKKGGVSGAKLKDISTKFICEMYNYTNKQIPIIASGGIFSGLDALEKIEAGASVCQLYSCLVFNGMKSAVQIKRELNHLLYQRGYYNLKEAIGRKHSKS
NADPH oxidase 5 (Homo sapiens), sequence (Q96PH1 whole entry, looked up): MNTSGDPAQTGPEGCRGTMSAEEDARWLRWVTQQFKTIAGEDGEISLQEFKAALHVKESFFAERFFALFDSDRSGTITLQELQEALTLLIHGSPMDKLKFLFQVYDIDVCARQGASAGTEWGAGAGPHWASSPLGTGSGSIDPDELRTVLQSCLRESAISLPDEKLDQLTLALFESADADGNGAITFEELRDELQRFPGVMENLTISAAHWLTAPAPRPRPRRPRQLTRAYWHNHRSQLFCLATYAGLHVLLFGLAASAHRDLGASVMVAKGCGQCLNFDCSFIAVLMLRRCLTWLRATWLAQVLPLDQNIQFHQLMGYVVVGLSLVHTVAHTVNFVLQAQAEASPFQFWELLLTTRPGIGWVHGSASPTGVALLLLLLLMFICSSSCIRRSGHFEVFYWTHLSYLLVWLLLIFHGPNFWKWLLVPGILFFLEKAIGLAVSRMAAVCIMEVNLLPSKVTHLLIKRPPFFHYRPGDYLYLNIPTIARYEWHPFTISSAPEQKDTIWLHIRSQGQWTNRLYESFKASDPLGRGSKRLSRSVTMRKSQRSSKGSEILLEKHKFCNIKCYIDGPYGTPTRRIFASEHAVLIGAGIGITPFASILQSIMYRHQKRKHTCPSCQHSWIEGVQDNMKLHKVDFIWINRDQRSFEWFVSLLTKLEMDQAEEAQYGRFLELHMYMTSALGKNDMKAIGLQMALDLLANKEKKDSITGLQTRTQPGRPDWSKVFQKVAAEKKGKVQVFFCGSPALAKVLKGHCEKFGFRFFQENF

`O=C(O)[C@H]1C[C@H]2C(=O)N[C@@H](Cc3ccccc3)C(=O)N2[C@H]1c1ccc(O)cc1`: the z-score is 2.01 in assay [1]; -0.315 in assay [2]; 0.691 in assay [3]; -0.142 in assay [4]; 0.41 in [5]; 0.0405 in assay [6]. Also, the z-score in assay [7] was 1.29; in assay [8], -0.176 (inactive); in assay [9], -0.865; in assay [10], -0.269; in [11] it was 0.715 (inactive); in assay [12] it was 0.833. Further, the z-score in assay [13] was -0.145 (inactive); in [14], 0.635 (inactive); in [16], -0.44 (inactive); in assay [17], 0.431 (inactive); in assay [18], 0.361 (inactive); in [19] it was 1.04. Further, the composite z-score was -0.426 (inactive) in [15] and 0.117 in [20].

Take `C=C(COC)C(=O)CC[C@H](OC(=O)c1ccccc1-c1ccccc1C(=O)O)c1ccccc1OCCO`: the z-score in [1] is -1.57; in assay [2], 0.341; in [3], 0.819; in [4], -0.927; in [5], -1.41; in assay [6], 0.0361. Besides, the z-score was 0.618 in assay [7]; 0.819 (inactive) in assay [8]; -0.437 in assay [9]; 0.24 in [10]; 0.283 (inactive) in assay [11]; 0.365 in assay [12]. Besides, the z-score in assay [13] was -1.26 (inactive); in assay [14], 0.732 (inactive); in assay [16], -0.524 (inactive); in assay [17], 1.54 (inactive); in [18] it was 0.515 (inactive); in assay [19], 0.439. For the same compound, the composite z-score in assay [15] is -1.46 (inactive); in assay [20] it was -0.111.

As to `C=CCNC(=O)[C@H]1[C@@H]2C(=O)O[C@@H](c3ccccc3)[C@@H](c3ccccc3)N2[C@@H](c2ccc(OCCO)cc2)[C@]12C(=O)Nc1ccc(C#CCCO)cc12`, the z-score was 0.572 in assay [1]; 0.109 in [2]; 2.12 in [3]; 1.05 in assay [4]; 0.416 in assay [5]; 0.364 in assay [6]. Also, the z-score in [7] was 0.355; in [8], 0.815 (inactive); in assay [9], -0.307; in [10] it was 0.128; in assay [11], 0.865 (inactive); in assay [12] it was -0.0836. The z-score in assay [13] was -0.0378 (inactive); in assay [14], 0.806 (inactive); in assay [16], 1.25 (inactive); in [17] it was 0.645 (inactive); in [18] it was 0.499 (inactive); in assay [19], 1.28. In addition, the results for the composite z-score in assay [15] and in assay [20] were 0.0436 (inactive) and -0.0371, respectively.

`CCCCCN1CC=CC23O[C@@H]4/C=C\CCC(C)OC(=O)C4[C@H]2C(=O)N(CCO)[C@@H]3C1=O` (stereo not given in full): the z-score in [1] was 2.5; in [2], 0.414; in assay [3], 2.4; in [4], 0.277; in assay [5] it was 2.91; in assay [6] it was -0.245. Moreover, the z-score in assay [7] was 0.419; in assay [8], 1.74 (inactive); in [9], 0.791; in assay [10], 1.17; in assay [11], 0.095 (inactive); in [12], 0.355. In addition, the z-score is -0.734 (inactive) in assay [13]; 1.32 (inactive) in assay [14]; 0.121 (inactive) in [16]; 1.34 (inactive) in [17]; 1.11 (inactive) in assay [18]; 1.22 in [19]. For the same compound, the composite z-score is 0.0255 (inactive) in [15] and 0.272 in [20].

Take `C=CC[C@@]1(C(=O)NCc2ccccc2)N=C(c2ccc(OCCCO)cc2)O[C@@H]1c1ccccc1`: the z-score was -1.14 in [1]; -0.506 in [2]; 0.791 in [3]; -1.01 in assay [4]; -2.93 in [5]; -4.46 in assay [6]. Also, the z-score was 0.0411 in [7]; 1.84 (inactive) in [8]; -1.23 in assay [9]; 0.199 in assay [10]; 0.0074 (inactive) in assay [11]; 0.547 in assay [12]. In addition, the z-score was -2.16 (inactive) in assay [13]; -0.47 (inactive) in [14]; -1.23 (inactive) in assay [16]; 0.254 (inactive) in [17]; -0.124 (inactive) in [18]; -1.48 in assay [19]. The composite z-score in assay [15] is -0.904 (inactive); in assay [20] it was 1.49.

Consider `C=C1C=C(Br)C2(OCCCO2)[C@H]2OC12` (stereo not given in full), for which the z-score in assay [1] was 0.705; in assay [2], -1.53; in assay [3], -0.191; in [4] it was 0.817; in [5], 0.174; in [6], -0.0566. Besides, the z-score in assay [7] is 0.533; in assay [8], -0.696 (inactive); in assay [9] it was 0.305; in assay [10] it was -0.443; in assay [11], -0.54 (inactive); in assay [12] it was -0.92. Further, the z-score in assay [13] is -0.353 (inactive); in assay [14] it was -2.94 (inactive); in assay [16], 0.307 (inactive); in assay [17], 0.846 (inactive); in [18], 0.781 (inactive); in assay [19], -0.846. Further, the figures for the composite z-score in assay [15] and in assay [20] were -0.99 (inactive) and 0.0009, respectively.

For `C[N+](C)(C)CCCC[C@@H]1NC(=O)[C@H]2C[C@@H](C(=O)NCCCCCN)[C@@H](c3cccc(OCCO)c3)N2C1=O`, the z-score is 2.24 in assay [1]; -0.013 in assay [2]; 2.1 in assay [3]; -0.468 in assay [4]; -0.433 in assay [5]; -0.649 in assay [6]. In addition, the z-score in assay [7] was 1.31; in assay [8], 0.0454 (inactive); in [9], -0.773; in [10] it was 0.0601; in [11], -0.156 (inactive); in [12], -0.148. The z-score was -0.26 (inactive) in [13]; 1.53 (inactive) in [14]; -0.286 (inactive) in assay [16]; 0.222 (inactive) in assay [17]; -0.0647 (inactive) in [18]; 0.729 in [19]. For the same compound, the composite z-score in assay [15] is -0.407 (inactive); in [20] it was -0.163.

In the case of `C=CC[C@@H](OC(=O)Nc1ccc(SC)cc1)c1ccc(OCCO)cc1`, the z-score is -2.26 in assay [1]; 1.13 in assay [2]; 0.344 in [3]; -0.0505 in [4]; -0.2 in assay [5]; 0.0111 in assay [6]. The z-score in [7] was -2.22; in assay [8], 0.812 (inactive); in [9], 0.561; in assay [10], -0.774; in assay [11], 0.364 (inactive); in [12] it was 0.537. The z-score was -5.16 (inactive) in [13]; 0.822 (inactive) in [14]; -0.0086 (inactive) in [16]; 1.28 (inactive) in [17]; 0.899 (inactive) in [18]; 0.301 in assay [19]. The figures for the composite z-score in assay [15] and in assay [20] were -1.13 (inactive) and -0.0773, respectively.

The record behind these values is PubChem BioAssay.
